Calls of active or inactive are those of the source. How the source made its calls: active means hit-call score of the fitted dose curve at least 0.9, where 1 is the maximum; inactive means score below 0.9.
Key:
Settings in all cases: mRNA level, 48 h; actives raise or lower the signal
[1] = read-out: DNA damage-inducible transcript 3 (DDIT3), DDIT3 (gene 1649); experiment: LTEA_HepaRG_DDIT3: Life Technologies and Expression Analysis (LTEA) Assay for DNA damage-inducible transcript 3 (DDIT3) using HepaRG (AID 2283488)
How it was run: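 HepaRG cells, 48 h after plating, exposed 48 h in serum-free induction medium to 8 half-log concentrations up to 100 uM in 0.5% DMSO, in duplicate. DDIT3 mRNA measured by TaqMan qRT-PCR, normalized to ACTB, GAPDH and POLR2A. Fitted bidirectionally against DMSO.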

[2] = read-out: Pro-epidermal growth factor (Homo sapiens) (UniProt P01133); experiment: LTEA_HepaRG_EGF: Life Technologies and Expression Analysis (LTEA) Assay for Epidermal growth factor (EGF) using HepaRG (AID 2283489)
How it was run: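 Concentration-response mRNA assay: HepaRG cells dosed 48 h (max 100 uM, 0.5% DMSO), EGF measured by qRT-PCR and normalized to ACTB/GAPDH/POLR2A.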

[3] = read-out: Early growth response protein 1 (EGR1) transcription factor, EGR1 (gene 1958); experiment: LTEA_HepaRG_EGR1: Life Technologies and Expression Analysis (LTEA) Assay for Early growth response protein 1 (EGR1) transcription factor using HepaRG (AID 2283490)
How it was run: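 Differentiated HepaRG cells in serum-free induction medium exposed 48 hours, duplicate, to 8 half-log concentrations up to 100 uM in 0.5% DMSO. EGR1 mRNA measured by TaqMan qRT-PCR, normalized to ACTB, GAPDH, POLR2A; bidirectional fit versus DMSO.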

[4] = read-out: Fatty Acid-Binding Protein 1 (FABP1), FABP1 (gene 2168); experiment: LTEA_HepaRG_FABP1: Life Technologies and Expression Analysis (LTEA) Assay for Fatty Acid-Binding Protein 1 (FABP1) using HepaRG (AID 2283494)
How it was run: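 Differentiated human HepaRG cells exposed 48 h in serum-free induction medium to eight half-log concentrations up to 100 uM (0.5% DMSO), duplicate. FABP1 mRNA by qRT-PCR, normalised to ACTB, GAPDH, POLR2A; bidirectional fitting against DMSO.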

[5] = read-out: Glutathione S-Transferase (GSTA2), GSTA2 (gene 2939); experiment: LTEA_HepaRG_GSTA2: Life Technologies and Expression Analysis (LTEA) Assay for Glutathione S-Transferase (GSTA2) using HepaRG (AID 2283497)
How it was run: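 Differentiated human HepaRG cells were exposed in duplicate for 48 h in serum-free induction medium, 8 points from 100 uM top in half-log steps, 0.5% DMSO. GSTA2 mRNA was measured by TaqMan qRT-PCR, normalized to ACTB, GAPDH and POLR2A; bidirectional fit versus DMSO.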

[6] = read-out: Glutamate-cysteine ligase catalytic (GCLC), GCLC (gene 2729); experiment: LTEA_HepaRG_GCLC: Life Technologies and Expression Analysis (LTEA) Assay for Glutamate-cysteine ligase catalytic (GCLC) using HepaRG (AID 2283498)
How it was run: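 Differentiated HepaRG cells exposed 48 h in serum-free induction medium, eight-point half-log series topping at 100 uM in 0.5% DMSO, duplicates. GCLC mRNA by qRT-PCR normalized to ACTB, GAPDH and POLR2A, fitted bidirectionally versus DMSO.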

[7] = read-out: Glutamate-cysteine ligase regulatory (GCLM), GCLM (gene 2730); experiment: LTEA_HepaRG_GCLM: Life Technologies and Expression Analysis (LTEA) Assay for Glutamate-cysteine ligase regulatory (GCLM) using HepaRG (AID 2283500)
How it was run: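 Differentiated HepaRG cells exposed 48 h in serum-free induction medium to eight half-log concentrations up to 100 uM (0.5% DMSO). GCLM mRNA by TaqMan qRT-PCR, normalized to ACTB, GAPDH and POLR2A; bidirectional fit versus DMSO.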

[8] = read-out: Glutathione S-transferase M3 (GSTM3), GSTM3 (gene 2947); experiment: LTEA_HepaRG_GSTM3: Life Technologies and Expression Analysis (LTEA) Assay for Glutathione S-transferase M3 (GSTM3) using HepaRG (AID 2283501)
How it was run: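 Expression of GSTM3 is determined by qRT-PCR in human liver HepaRG cells treated 48 h with an 8-point half-log range from 100 uM in 0.5% DMSO.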

[9] = read-out: Heat shock 70 kDa protein 1 (HSPA1A), gene 3303; experiment: LTEA_HepaRG_HSPA1A: Life Technologies and Expression Analysis (LTEA) Assay for Heat shock 70 kDa protein 1 (HSPA1A) using HepaRG (AID 2283502)
How it was run: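 Human HepaRG cells in serum-free induction medium were exposed in duplicate for 48 h to 8 half-log concentrations, highest 100 uM, in 0.5% DMSO. HSPA1A mRNA read by TaqMan qRT-PCR, normalized to ACTB, GAPDH, POLR2A, fitted bidirectionally against DMSO.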

[10] = read-out: 3-Hydroxy-3-Methylglutaryl-CoA Synthase 2 (HMGCS2), HMGCS2 (gene 3158); experiment: LTEA_HepaRG_HMGCS2: Life Technologies and Expression Analysis (LTEA) Assay for 3-Hydroxy-3-Methylglutaryl-CoA Synthase 2 (HMGCS2) using HepaRG (AID 2283504)
How it was run: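 This steatosis marker was read as HMGCS2 mRNA change in HepaRG cells treated 48 h with up to 100 uM chemical. Normalisation used housekeeping genes; activity in either direction was fitted relative to 0.5% DMSO vehicle.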

[11] = read-out: growth arrest and DNA damage 45 (GADD45G), GADD45G (gene 10912); experiment: LTEA_HepaRG_GADD45G: Life Technologies and Expression Analysis (LTEA) Assay for growth arrest and DNA damage 45 (GADD45G) using HepaRG (AID 2283499)
How it was run: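 Concentration-response in HepaRG: 48 h dosing, 0.5% DMSO, highest level 100 uM. GADD45G expression by qRT-PCR, normalised to endogenous controls; bidirectional fit to DMSO.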

CYP2E1 (gene 1571) = experiment: LTEA_HepaRG_CYP2E1: Life Technologies and Expression Analysis (LTEA) Assay for CYP2E1 using HepaRG (AID 2283485)
How it was run: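 HepaRG cells, plated 48 h, then exposed 48 h in serum-free induction medium to eight half-log concentrations from 100 uM in 0.5% DMSO, duplicate. CYP2E1 mRNA by qRT-PCR, normalized to ACTB/GAPDH/POLR2A; bidirectional fit versus DMSO.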

CYP4A11 (gene 1579) = experiment: LTEA_HepaRG_CYP4A11: Life Technologies and Expression Analysis (LTEA) Assay for CYP4A11 using HepaRG (AID 2283486)
How it was run: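 Human hepatic HepaRG cultures receive duplicate 48 h exposures across a concentration-response series topping at 100 uM. Expression changes in CYP4A11 are measured by qRT-PCR relative to DMSO controls.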

[12] = read-out: Cytochrome P450 3A4 (Homo sapiens) (UniProt P08684); experiment: LTEA_HepaRG_CYP3A4: Life Technologies and Expression Analysis (LTEA) Assay for CYP3A4 using HepaRG (AID 2283487)
How it was run: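 Differentiated HepaRG cells, plated 48 h, then dosed 48 h in serum-free induction medium with 0.5% DMSO, 8 half-log concentrations up to 100 uM, duplicate. CYP3A4 mRNA by qRT-PCR, normalized to ACTB/GAPDH/POLR2A; bidirectional fit versus DMSO.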

[13] = read-out: Cytochrome P450 3A7 (Homo sapiens) (UniProt P24462); experiment: LTEA_HepaRG_CYP3A7: Life Technologies and Expression Analysis (LTEA) Assay for CYP3A7 using HepaRG (AID 2283492)
How it was run: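 qRT-PCR of CYP3A7 in HepaRG lysates after 48 h treatment; concentration-response (8 points, max 100 uM) analysed bidirectionally relative to 0.5% DMSO controls.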

[14] = read-out: Cytochrome P450 4A22 (Homo sapiens) (UniProt Q5TCH4); experiment: LTEA_HepaRG_CYP4A22: Life Technologies and Expression Analysis (LTEA) Assay for Cytochrome P450 4A22 (CYP4A22) using HepaRG (AID 2283495)
How it was run: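 Concentration-response (8 points, max 100 uM, 0.5% DMSO) in human HepaRG liver cells after 48 h exposure. CYP4A22 mRNA by TaqMan qRT-PCR with housekeeping-gene normalization.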

[15] = read-out: Cytochrome P450 7A1 (Homo sapiens) (UniProt P22680); experiment: LTEA_HepaRG_CYP7A1: Life Technologies and Expression Analysis (LTEA) Assay for Cytochrome P450 7A1 (CYP7A1) using HepaRG (AID 2283496)
How it was run: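 HepaRG cells plated 48 h, then switched to serum-free induction medium and exposed in duplicate for 48 h to 8-point half-log series from 100 uM in 0.5% DMSO. CYP7A1 mRNA by qRT-PCR (TaqMan), normalized to ACTB/GAPDH/POLR2A; bidirectional fit versus DMSO.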

[16] = read-out: Hypoxia-inducible factor 1-alpha (Homo sapiens) (UniProt Q16665); experiment: LTEA_HepaRG_HIF1A: Life Technologies and Expression Analysis (LTEA) Assay for Hypoxia-inducible factor 1 (HIF1A) Trancription factor using HepaRG (AID 2283503)
How it was run: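 Differentiated HepaRG cells in serum-free induction medium exposed 48 h, in duplicate, to 8-point half-log series from 100 uM in 0.5% DMSO. HIF1A mRNA measured by TaqMan qRT-PCR, normalized to ACTB/GAPDH/POLR2A, fitted bidirectionally versus DMSO.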

CYP3A5 (gene 1577) = experiment: LTEA_HepaRG_CYP3A5: Life Technologies and Expression Analysis (LTEA) Assay for CYP3A5 using HepaRG (AID 2283493)
How it was run: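 HepaRG cells, plated 48 h then in serum-free induction medium, dosed in duplicate for 48 h with eight half-log concentrations up to 100 uM in 0.5% DMSO. Gene mRNA by Fluidigm TaqMan qRT-PCR, normalized to ACTB, GAPDH, POLR2A.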

[17] = read-out: Ezrin (EZR), EZR (gene 7430); experiment: LTEA_HepaRG_EZR: Life Technologies and Expression Analysis (LTEA) Assay for Ezrin (EZR) using HepaRG (AID 2283491)
How it was run: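 EZR transcript levels came from Fluidigm qRT-PCR and were normalized to three housekeeping genes after 48 h chemical exposure of HepaRG cells. Dosing used an 8-point half-log series with a 100 uM top concentration in 0.5% DMSO, tested in duplicate; both directions were fitted versus vehicle.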

Measured: AC50

Chain of Cytochrome P450 3A7 (Homo sapiens) (P24462 whole entry, looked up): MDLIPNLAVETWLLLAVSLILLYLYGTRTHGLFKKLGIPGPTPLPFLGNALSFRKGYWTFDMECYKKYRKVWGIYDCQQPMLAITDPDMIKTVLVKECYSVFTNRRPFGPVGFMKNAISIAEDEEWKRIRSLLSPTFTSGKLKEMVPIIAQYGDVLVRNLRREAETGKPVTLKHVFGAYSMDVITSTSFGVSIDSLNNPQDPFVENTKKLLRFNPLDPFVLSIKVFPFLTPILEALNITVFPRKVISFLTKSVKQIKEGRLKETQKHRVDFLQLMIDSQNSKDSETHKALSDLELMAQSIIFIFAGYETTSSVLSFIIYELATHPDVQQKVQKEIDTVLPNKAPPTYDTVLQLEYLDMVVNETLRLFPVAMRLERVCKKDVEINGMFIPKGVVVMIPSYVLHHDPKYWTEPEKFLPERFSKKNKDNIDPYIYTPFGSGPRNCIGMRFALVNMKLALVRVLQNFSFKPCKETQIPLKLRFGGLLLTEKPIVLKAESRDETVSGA
Chain of Cytochrome P450 3A4 (Homo sapiens) (P08684 whole entry, looked up): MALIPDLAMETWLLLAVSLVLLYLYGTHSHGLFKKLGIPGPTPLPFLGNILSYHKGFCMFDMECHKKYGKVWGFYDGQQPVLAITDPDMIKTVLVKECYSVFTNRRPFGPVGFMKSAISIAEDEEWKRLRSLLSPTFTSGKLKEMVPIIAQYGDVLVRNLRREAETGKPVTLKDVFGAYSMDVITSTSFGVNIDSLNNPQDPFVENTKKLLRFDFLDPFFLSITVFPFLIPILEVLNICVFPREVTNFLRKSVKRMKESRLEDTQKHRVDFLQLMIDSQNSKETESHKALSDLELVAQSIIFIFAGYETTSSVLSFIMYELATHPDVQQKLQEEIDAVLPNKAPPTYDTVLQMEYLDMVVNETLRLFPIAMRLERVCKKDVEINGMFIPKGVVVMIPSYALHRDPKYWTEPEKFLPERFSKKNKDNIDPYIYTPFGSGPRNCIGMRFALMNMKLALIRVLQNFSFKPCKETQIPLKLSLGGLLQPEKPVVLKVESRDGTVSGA
Chain of Hypoxia-inducible factor 1-alpha (Homo sapiens) (Q16665 whole entry, looked up): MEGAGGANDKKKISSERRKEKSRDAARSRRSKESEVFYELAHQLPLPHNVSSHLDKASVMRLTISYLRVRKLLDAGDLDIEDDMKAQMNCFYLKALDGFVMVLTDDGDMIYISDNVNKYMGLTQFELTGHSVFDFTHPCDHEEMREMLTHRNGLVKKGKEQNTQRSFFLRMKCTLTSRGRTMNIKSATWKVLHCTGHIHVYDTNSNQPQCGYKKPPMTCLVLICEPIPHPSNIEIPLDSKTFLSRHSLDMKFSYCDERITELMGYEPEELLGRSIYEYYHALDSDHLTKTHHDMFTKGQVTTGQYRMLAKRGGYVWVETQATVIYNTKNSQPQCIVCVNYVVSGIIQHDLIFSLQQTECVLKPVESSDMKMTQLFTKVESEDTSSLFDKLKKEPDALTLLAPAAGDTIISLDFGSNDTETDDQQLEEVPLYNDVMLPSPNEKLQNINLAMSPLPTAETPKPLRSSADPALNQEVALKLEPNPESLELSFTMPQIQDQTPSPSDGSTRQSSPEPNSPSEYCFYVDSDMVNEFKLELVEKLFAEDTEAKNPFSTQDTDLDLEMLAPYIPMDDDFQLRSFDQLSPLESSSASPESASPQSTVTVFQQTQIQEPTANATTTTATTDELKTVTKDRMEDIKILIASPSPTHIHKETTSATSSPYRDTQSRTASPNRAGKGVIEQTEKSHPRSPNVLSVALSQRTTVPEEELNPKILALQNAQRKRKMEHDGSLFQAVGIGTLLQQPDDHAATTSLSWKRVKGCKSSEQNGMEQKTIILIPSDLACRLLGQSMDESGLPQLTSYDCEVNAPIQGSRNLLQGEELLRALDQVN

CC(C)=CCC/C(C)=C\CO
inactive: [1] | [2] | [3] | [4] | [5] | [6] | [7] | [8] | [9] | [10]

NC(=O)NO
inactive: [1] | [2] | [3] | [4] | [5] | [6] | [11] | [7] | [8] | [9] | [10]

O=C1OC(=O)C2C3C=CC(C3)C12 (centres undefined)
not listed: CYP3A5 (gene 1577) | [17]
inactive: all other assays above

CC[C@H]1OC(=O)[C@H](C)[C@@H](O[C@H]2C[C@@](C)(OC)[C@@H](O)[C@H](C)O2)[C@H](C)[C@@H](O[C@@H]2O[C@H](C)C[C@H](N(C)C)[C@H]2O)[C@](C)(O)C[C@@H](C)C(=O)[C@H](C)[C@@H](O)[C@]1(C)O
active: CYP2E1 (gene 1571) 16 µM | [12] 19.6 µM | [13] 13.9 µM
not listed: [11] | [16] | [17]
inactive: all other assays above

Cn1cnc([N+](=O)[O-])c1Sc1ncnc2nc[nH]c12
active: CYP2E1 (gene 1571) 1.45 µM | CYP4A11 (gene 1579) 0.324 µM | [1] 9.59 µM | [3] 13 µM | [4] 27 µM | [14] 0.238 µM | [15] 2.09 µM | [5] 1.35 µM | [11] 1.11 µM | [10] 3.93 µM
inactive: [2] | CYP3A5 (gene 1577) | [6] | [7] | [8] | [9]

O=C(O)c1cc(N=Nc2ccc(S(=O)(=O)Nc3ccccn3)cc2)ccc1O
not listed: [8] | [12] | [16]
inactive: all other assays above
